Among all 330,000 compounds or so, about 4,900 (1.5%) were called active.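 Rule for the calls: active = inhibition above the mean inhibition across the screen plus 3 SD (cut at about 25% in these data); inactive = the rest.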 The full list was thinned out, with actives kept by preference.

The test deals with Platelet-activating factor acetylhydrolase (Homo sapiens) (UniProt Q13093). Nature of the test: pPAFAH enzyme inhibitors, primary screen, biochemical, fluorescence polarization, human (AID 463082).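 Note: inhibitors block binding of the rhodamine activity-based probe so polarization drops; 0% = enzyme with DMSO and 100% = wells lacking pPAFAH.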 The settings on record: recombinant pPAFAH, FP-rhodamine probe fluorescence polarization; at 3.39 µM; active compounds read high.
Chain of Platelet-activating factor acetylhydrolase (Homo sapiens) (Q13093 whole entry, looked up): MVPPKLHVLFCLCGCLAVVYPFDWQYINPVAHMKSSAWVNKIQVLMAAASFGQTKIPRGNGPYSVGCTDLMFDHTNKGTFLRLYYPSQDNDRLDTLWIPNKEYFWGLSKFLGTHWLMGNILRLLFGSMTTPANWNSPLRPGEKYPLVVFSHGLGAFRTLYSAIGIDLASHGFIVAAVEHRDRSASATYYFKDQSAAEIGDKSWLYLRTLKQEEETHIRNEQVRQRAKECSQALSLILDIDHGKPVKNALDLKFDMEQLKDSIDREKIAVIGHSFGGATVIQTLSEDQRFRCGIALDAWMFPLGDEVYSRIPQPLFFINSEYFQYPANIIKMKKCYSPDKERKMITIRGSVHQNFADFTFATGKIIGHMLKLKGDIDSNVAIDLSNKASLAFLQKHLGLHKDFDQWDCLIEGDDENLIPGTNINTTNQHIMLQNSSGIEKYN
Regarding `C=CCN1C=C2C(=O)C(C)(OC(=O)CCc3ccccc3)C(=O)C=C2C=C1c1ccc(C#N)cc1` (stereo not drawn), the inhibition (commonly the relative decrease from the control value, in per cent) was 12.6% (inactive).
The value for `Cc1cc(/C=N/Nc2ccc([N+](=O)[O-])cn2)c(C)n1-c1cccc(C(=O)O)c1` was 66.3% (active).
With `COc1ccc(-c2n[nH]c(C)c2-c2ccccc2OC)c(O)c1`, the inhibition is 4.94% (inactive).
The figure for `CSc1ccc(/C=C/C(=O)NC23CC4CC(CC(C4)C2)C3)cc1` is -0.12% (inactive).
Take `CCCCOc1ccc(N(CC(=O)NC(C)C)C(=O)CCC(=O)Nc2ccccn2)cc1`: the inhibition is 28.3% (active).
Regarding `CCc1ccc(NC(=O)CN2C(=O)CSC2=O)cc1`, the inhibition is -3.77% (inactive).
The value for `O=C(Nc1ccc(Cl)cc1)C1c2cccc[n+]2CC(=O)N1Cc1ccc2c(c1)OCO2` (stereo not drawn) was 25.9% (active).
For `CC(C)(C)NC(=O)C(c1ccc(Cl)cc1)N(CCO)C(=O)c1snc(C(N)=O)c1N` (stereo not drawn), the inhibition was -1.41% (inactive).
The value for `O=C(CNC(=O)c1cc(=O)[nH]c2ccccc12)Nc1ccc(F)c(F)c1` was 0.37% (inactive).
For `COc1ccccc1OCCC(=O)OCC(=O)NC(=O)NC(C)(C)C`, the inhibition was 2.65% (inactive).
With `Cc1nn(CC(=O)Nc2ccc3c(c2)OCO3)c(C)c1[N+](=O)[O-]`, the inhibition is -3.11% (inactive).
As to `COc1ccc(C(CNC(=O)c2ccc(NS(=O)(=O)c3ccc(F)c(C)c3)cc2)N(C)C)cc1` (stereo not drawn), the inhibition is 7.73% (inactive).
With `CCN(CC)S(=O)(=O)c1ccc(N2CCOCC2)c(NC(=O)C2COc3ccccc3O2)c1` (stereo not drawn), the inhibition is 1.62% (inactive).
Consider `CC(=O)Nc1ccc(S(=O)(=O)Nc2cccc(NC(=O)C(C)(C)C)c2)cc1`, for which the inhibition is 6.07% (inactive).
The figure for `CC(C)C(O)C1CCN(Cc2nc(Cc3ccccc3Cl)no2)CC1` (stereo not drawn) is 1.22% (inactive); for `O=C1C(=O)N(CCCO)C(c2ccccc2)/C1=C(\O)c1ccc(Br)cc1` (stereo not drawn) it is 2.67% (inactive).
Regarding `COc1ccc(NCc2nnc(SCc3ccccc3)n2-c2ccc(OC)cc2)cc1`, the inhibition is 2.01% (inactive).
For the molecule `CN=C1S/C(=C\c2c(OC)cc(OC)cc2OC)C(=O)N1C`, the inhibition was -0.42% (inactive).
Regarding `C=CCOc1ccc(/C=C/C(=O)OCC(=O)NC2CCCCCC2)cc1`, the inhibition is 12% (inactive).
With `Nc1nc(Br)c2ccccc2c1-c1ccc(F)cc1`, the inhibition is 29.3% (active).
For `C=CCn1c(N)cc(=O)nc1SCC(=O)Nc1cccc2ccccc12`, the inhibition is 0.51% (inactive).
The value for `N#Cc1c(NC(=O)C2CCCO2)sc2c1CCCCC2` (stereo not drawn) was -1.14% (inactive); that for `CCOC(=O)c1c(C)oc(C)c(C(=O)OCC)c1=O` was -1.33% (inactive); that for `COc1ccccc1NC(=O)CCSc1nnc(-c2ccc(O)cc2)o1` was -1.64% (inactive).
On to `CC(=O)Nc1ccc(S(=O)(=O)NC(C)C(=O)OCC(=O)NC2CCCC2)cc1` (stereo not drawn), for which the inhibition is -1.59% (inactive).
Consider `COCCNc1cc(-c2ccccc2)nc2cc(-c3cccc(F)c3)nn12`, for which the inhibition was -13.5% (inactive).
With `CCOC(=O)c1c(C)oc2ccc(OCC(=O)N(CC)CC)cc12`, the inhibition is -9.45% (inactive).
As to `Cc1cc(C)c2c(Cn3ccnc3)cc(=O)oc2c1`, the inhibition was -1.95% (inactive).
The figure for `CC1=CC=CC2=N/C(=N\S(=O)(=O)c3ccc(F)cc3F)c3ccccc3CN12` is 1.76% (inactive); for `CNC(=S)NNC(=O)c1oc2nc(-c3ccccc3)cc(-c3ccco3)c2c1N` it is 11% (inactive); for `CC(=O)Nc1ccc(S(=O)(=O)Nc2ccc(-c3ccc4nnc(C)n4n3)cc2)cc1` it is 3.56% (inactive).
On to `Nc1c(C(=O)NCc2ccccc2)sc2nc3c(cc12)C(=O)CCC3`, for which the inhibition was 9% (inactive).
The figure for `Cc1ccc(N=Cc2c(O)cc(C)oc2=O)c(C)c1` is -5.2% (inactive).
The figure for `CCCn1c(N)c(C(=O)CSc2nnc(-c3cccnc3)n2-c2ccc(C)cc2C)c(=O)[nH]c1=O` is 4.8% (inactive); for `O=C(Nc1ccc(C(F)(F)F)cc1)c1cccc(-n2cnnn2)c1` it is -6.56% (inactive); for `O=C(CNC(=O)C1COc2ccccc2O1)N/N=C/c1cc(Br)c(O)c(Br)c1` (stereo not drawn) it is 26.3% (active).
`CCCCNC(=O)C1CCC(=O)N1CCc1ccccc1` (stereo not drawn): the inhibition is 3.82% (inactive).
For the molecule `COc1ccc(NC(=O)c2cc(-c3ccc(C)o3)nc3ccccc23)cc1`, the inhibition is 11.4% (inactive).
The figure for `O=C(CCCN1C(=O)/C(=C/c2ccco2)SC1=S)Nc1ccccc1` is 25.9% (active); for `COc1nc(Oc2ccc(=O)n(C)n2)nc(N(C)C)n1` it is 1.86% (inactive); for `CCN(CCCNC(=O)c1ccc2c(c1)NC(=O)CN2C)c1cccc(C)c1` it is 28% (active).
With `Cc1ccc(C)c(NC(=O)CCC(=O)NNC(=O)c2cccs2)c1`, the inhibition is 4.49% (inactive).
On to `CC(=O)Nc1ccc(NC(=O)C2CCCN(S(=O)(=O)c3ccc(Cl)cc3)C2)cc1` (stereo not drawn), for which the inhibition was 0.93% (inactive).
As to `Cc1ccc(S(=O)(=O)NCC(=O)NNC(=O)c2ccc(Br)cc2)cc1C`, the inhibition is -3.03% (inactive).
As to `CC(=O)c1c(C)[nH]c(C(=O)COC(=O)c2cccc(S(=O)(=O)N(C)c3ccccc3)c2)c1C`, the inhibition was -1.03% (inactive).
Consider `COc1ccc(N2CCN(C3CC(=O)N(c4ccc5c(c4)OCCO5)C3=O)CC2)cc1` (stereo not drawn), for which the inhibition is -4.08% (inactive).
The figure for `COc1cccc(C(=O)N2CCCC(CCC(=O)NCc3ccc(F)c(F)c3)C2)c1` (stereo not drawn) is 1.9% (inactive).
Regarding `CC(Cc1cccs1)N(Cc1ccc(Cl)cc1)C(=O)c1ccncc1` (stereo not drawn), the inhibition is 6.35% (inactive).
As for `CN(C)c1nccc(NCc2ccccc2)c1C#N`, the inhibition is 5.61% (inactive).
On to `Cc1cc(C(=O)CSc2nc(N)cc(=O)[nH]2)c(C)n1Cc1ccco1`, for which the inhibition is 13.6% (inactive).
For `Cn1c(SCC(=O)Nc2ccc(N3CCOCC3)cc2)nnc1C(F)(F)F`, the inhibition was -4.91% (inactive).
The figure for `COc1ccc(C(CNC(=O)c2ccc(S(=O)(=O)Nc3ccccc3C)cc2)N2CCOCC2)cc1` (stereo not drawn) is 33.2% (active); for `CCN(c1ccccc1)S(=O)(=O)c1cccc(C(=O)NCc2ccccc2CN2CCOCC2)c1` it is 3.38% (inactive).
With `Cc1ccc(-c2nn(-c3ccccc3)cc2/C=C2\SC(=S)N(CCCCCC(=O)O)C2=O)o1`, the inhibition is 31.3% (active).
With `O=C(COC(=O)Cc1ccc(Br)cc1)Nc1c(F)c(F)c(F)c(F)c1F`, the inhibition is 32.9% (active).
In the case of `Cn1c(=O)c(C(=O)Nc2ncccn2)c(O)c2ccccc21`, the inhibition was 1.18% (inactive).
Turning to `Nc1ccc2nc3c(=O)[nH]c(=S)[nH]c3nc2c1`, the inhibition was 47.8% (active).
The value for `CCN(C(=O)c1cc([N+](=O)[O-])ccc1NCc1cccnc1)c1ccccc1` was -0.13% (inactive); that for `COc1ccc(OC)c(-n2c(-c3ccn[nH]3)n[nH]c2=S)c1` was -4.65% (inactive).
Take `COc1ccc(NS(=O)(=O)c2cccc(C(=O)NCCc3ccc(S(N)(=O)=O)cc3)c2)cc1`: the inhibition is 26.8% (active).
`CCOc1ccccc1NS(=O)(=O)c1c[nH]c(C(=O)OC)c1`: the inhibition is -0.19% (inactive).
As to `COCC(C)NC(=O)c1ccc(-n2nc(C(F)(F)F)cc2-c2cccs2)cc1` (stereo not drawn), the inhibition was 35.9% (active).
Consider `CN(C)C(=O)c1nc2ccc(Cl)cn2c1CN1CCN(c2ncccn2)CC1`, for which the inhibition was -1.11% (inactive).
With `CCc1cc2c(=O)c(-c3nc4ccccc4n3C)c(CCCC(=O)O)oc2cc1OC(=O)C(C)(C)C`, the inhibition is 3.51% (inactive).
Consider `CC(=O)Oc1cccc(N2C(=O)CC(Nc3ccc(N4CCOCC4)cc3)C2=O)c1` (stereo not drawn), for which the inhibition was 25.3% (active).
On to `O=C(CN1C(=O)c2ccc([N+](=O)[O-])cc2C1=O)Nc1nnc(C2CC2)s1`, for which the inhibition was 0.34% (inactive).
Take `O=C(Nc1ccc2c(c1)OCO2)C1CC(c2c(F)cccc2Cl)=NO1` (stereo not drawn): the inhibition is 1.16% (inactive).
The figure for `CCn1c(SCC(=O)N/N=C/c2ccccc2OCC(=O)O)nnc1-c1ccc(C(C)(C)C)cc1` is 11.4% (inactive); for `COCC(C)NC(=O)c1ccc(Cl)c(Cl)c1` (stereo not drawn) it is 4.84% (inactive).
In the case of `COc1cc([N+](=O)[O-])ccc1NC(=O)COC(=O)CCOc1ccc(C)cc1`, the inhibition was 6.88% (inactive).
As for `NS(=O)(=O)c1ccc(CNC(=O)c2cccc(Oc3ccccc3)c2)cc1`, the inhibition is 4.17% (inactive).
Take `CC(=O)N1CCN(C(=O)c2cc(-c3ccc(Cl)s3)nc3ccccc23)CC1`: the inhibition was 3.56% (inactive).
The figure for `CCC(=O)Nc1nnc(S(=O)(=O)N(CC(C)C)c2ccccc2)s1` is 3.99% (inactive); for `COc1ccc(CC(=O)Nc2nc(-c3ccc(F)c(F)c3)cs2)cc1OC` it is -1.93% (inactive).
For the molecule `S=c1nccc(-c2cc(Cl)sc2Cl)[nH]1`, the inhibition is 4.56% (inactive).
Turning to `Fc1ccc(-n2c(Cc3ccccc3)nnc2SCc2nc(-c3ccc(Cl)cc3)no2)cc1`, the inhibition is 8.28% (inactive).
Take `CCn1cc(C(=O)NCCC(=O)NCCO)c(=O)c2cc3c(cc21)OCO3`: the inhibition was 4.78% (inactive).
As for `Cc1ccc(-n2c(C)cc(/C=C(\C#N)C(=O)NCC3CCCO3)c2C)cc1` (stereo not drawn), the inhibition is 68.5% (active).
With `Cc1ccc(C(=O)N/C(=C/c2cccs2)C(=O)NCC2CCCO2)cc1` (stereo not drawn), the inhibition was -4.31% (inactive).
`Cc1ccc2nc(SCC(=O)Nc3cccc4ccccc34)nc(=O)n2c1`: the inhibition was 3.47% (inactive).
For the molecule `Cc1cc(C)c(C2C3=C(Nc4c2c(C)nn4-c2ccccn2)c2ccccc2C3=O)c(C)c1` (stereo not drawn), the inhibition was -8.35% (inactive).
`COc1ccccc1NC(=O)CCN1CCN(c2ccc(Cl)cc2)CC1`: the inhibition is 6.99% (inactive).
The figure for `O=[N+]([O-])c1ncc(Br)cc1Nc1ccccc1` is 0.58% (inactive); for `O=C(COc1ccc(S(=O)(=O)NCc2ccccc2)cc1)N1CCOCC1` it is 4.78% (inactive).
The value for `N/C(=N\S(=O)(=O)c1ccc(Cl)cc1)N1CCOCC1` was 7.38% (inactive); that for `CC(=O)N1CCN(c2ccc(NCc3ccc(C(C)C)cc3)cc2)CC1` was 30.8% (active).
As to `Cc1ccc(/C=N/NC(=O)c2cc3ccccc3cc2O)o1`, the inhibition was 57.2% (active).
For `COc1cc(/C=N/NC(=O)c2cc(C)n(-c3ccc(F)cc3)c2C)cc(OC)c1O`, the inhibition was 9.67% (inactive).
